Data from PubChem BioAssay (NCATS).
Calls of active or inactive are those of the source. Entries that show only a call come without a potency. Calls follow the shape of the dose curve; as a rule, active = well fitted curve in the direction sought with a large enough effect; inconclusive = small, poorly fitted or top-dose-only effect, or another doubt; inactive = no such curve, though single readings can be large or run the other way.

Molecular target: Galactokinase (Homo sapiens) (UniProt P51570)
Sequence (P51570 whole entry, looked up): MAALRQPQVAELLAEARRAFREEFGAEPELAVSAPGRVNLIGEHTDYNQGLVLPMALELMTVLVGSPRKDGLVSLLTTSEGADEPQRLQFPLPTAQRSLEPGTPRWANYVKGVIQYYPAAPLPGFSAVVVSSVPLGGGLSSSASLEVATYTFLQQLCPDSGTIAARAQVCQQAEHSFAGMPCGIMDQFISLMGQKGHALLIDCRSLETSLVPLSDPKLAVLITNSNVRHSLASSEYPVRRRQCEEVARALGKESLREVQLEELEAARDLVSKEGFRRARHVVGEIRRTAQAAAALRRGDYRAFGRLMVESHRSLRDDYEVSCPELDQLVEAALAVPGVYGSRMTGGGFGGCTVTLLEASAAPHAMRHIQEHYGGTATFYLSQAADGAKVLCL
Assay: qHTS Validation Assay for Inhibitors of Human Galactokinase (GALK) (AID 493189)
Conditions: purified human GALK enzyme activity, qHTS 7-point titration; series mostly up to 57.5 µM
Text: NIH Molecular Libraries Probe Production Centers Network [MLPCN]
NIH Chemical Genomics Center [NCGC]
Assay Submitter (PI): Kent Lai (University of Utah School of Medicine, 50 N Mario Capecchi Drive, Salt Lake City, UT 84132)
Inherited deficiency of galactose-1-phosphate uridyltransferase (GALT) can result in a potentially lethal disorder called Classic Galactosemia (OMIM 230400). Several lines of evidence indicate that an elevated level of galactose-1-phosphate (gal-1-p), the product of galactokinase (GALK), is a major, if not sole, pathogenic mechanism in patients with classic galactosemia. Therefore, finding inhibitors of GALK is a potential novel therapy for this inherent metabolic disease and is the long term goal of this project.
GALK (provided by the assay submitter) was assayed using ATP and D-(+)-Galactose (Sigma-Aldrich cat# G0750) as substrates. Promega Kinase-Glo Plus (cat# V3774) technology was used to detect the residual ATP following kinetic reaction. Briefly, the Kinase-Glo Plus contains Ultra-Glo [2] luciferase and D-luciferin which generates a bioluminescence signal from the remaining ATP.
NCGC Assay Protocol Summary:
Three uL/well of ATP-buffer solution (35 uM ATP, 20mM HEPES pH8.0, 5 mM MgCl2, 60 mM NaCl, 1 mM DTT, 0.01% BSA final concentration) was dispensed into 1536-well, assay plates (Greiner, solid white medium-binding plates) with Aurora Discovery BioRAPTR Flying Reagent Dispenser (FRD; Beckton-Dickenson). Compound solution (23 nL) was transferred to the assay plate using the Kalypsys 1536-pin tool. One uL/well GALK-galactose solution (5 nM GALK, 100 uM galactose, 20 mM HEPES pH8.0, 5 mM MgCl2, 60 mM NaCl, 1 mM DTT, 0.01% BSA final concentration) was then added using the FRD yielding a total kinase reaction volume of 4 uL/ well. After 1 hour of room temperature incubation, 4 uL Kinase-Glo Plus reagent was added for a final assay volume of 8 uL/ well. Luminescence was detected with the ViewLux plate reader (Perkin Elmer, Waltham, MA) after 10 min incubation using a 1 sec exposure time and 2x binning.

Structure (SMILES) | Potency
NC(=Nc1ccccc1)NC(=O)c1nc(Cl)c(N)nc1N | inactive
N=C(N)c1ccc(N)cc1 | inactive
O=C(O)Cc1c[nH]c2ccc(O)cc12 | inactive
COC(=O)C1=C(C)NC(C)=C([N+](=O)[O-])C1c1ccccc1C(F)(F)F (stereo not given) | inactive
O=C(O)C1=CCNCC1 | inactive
Nc1ncnc2c1ncn2C1CCCC1 | inactive
CSC(=N)N | inactive
O=[N+]([O-])c1cccc2c(Br)[nH]nc12 | inactive
CCCCS(=N)(=O)CC[C@H](N)C(=O)O (stereo not given in full) | inactive
O=c1cc(-c2ccccc2)[nH]c2nc(Cl)ccc12 | inactive
O=C(O)C1=CCCN(CCON=C(c2ccccc2)c2ccccc2)C1 | inactive
O=c1[nH]c2ccccc2c2ccccc12 | inactive
O[Si](CCCN1CCCCC1)(c1ccc(F)cc1)C1CCCCC1 (stereo not given) | inactive
CCCCC[C@H](CC(=O)NO)C(=O)N[C@H](C(=O)N1CCC[C@H]1CO)C(C)C | inactive
NCCNS(=O)(=O)c1cccc2c(Cl)cccc12 | inactive
Cn1ccnc1 | inactive
Oc1cc(O)c2c(c1)O[C@H](c1ccc(O)c(O)c1)[C@@H](O)C2 | inactive
CC(=O)/C(C)=N/O | inactive
COC(=O)C(C)(N)Cc1ccc(O)cc1 (stereo not given) | inactive
CN(C)S(=O)(=O)c1ccc2c(c1)/C(=C/c1cc3c([nH]1)CCCC3)C(=O)N2 | inactive

Structure (SMILES) | Potency
Cc1nc2c(OCc3ccccc3)cccn2c1CC#N | inactive
COC1(C2=NCCN2)COc2ccccc2O1 (stereo not given) | inactive
CCC1(O)CC2CN(CCc3c([nH]c4ccccc34)[C@@](C(=O)OC)(c3cc4c(cc3OC)N(C)C3[C@]45CCN4CC=C[C@@](CC)([C@@H](OC(C)=O)[C@]3(O)C(=O)OC)[C@H]45)C2)C1 (stereo not given in full) | inactive
COCc1nc2c([nH]1)c(=O)n(C)c(=O)n2CC(C)C | inactive
C=CCN1CCc2c(cc(O)c(O)c2Br)[C@@H](c2ccccc2)C1 | inactive
O=C(O)[C@H]1NCCC[C@H]1C(=O)O | inactive
Cn1c(=O)c2c(nc(/C=C/c3cccc(Cl)c3)n2C)n(C)c1=O | inactive
O=c1[nH]c2cc(Cl)ccc2c(O)c1-c1ccc(Oc2ccccc2)cc1 | inactive
CC(N)(C(=O)O)c1ccc(C(=O)O)cc1 (stereo not given) | inactive
CC(C)NC[C@H](O)COc1ccc(CC(N)=O)cc1 | inactive
NCC(O)C1CCCCCCC1 (stereo not given) | inactive
Cn1c(=O)c2[nH]c(-c3ccc(S(=O)(=O)O)cc3)nc2n(C)c1=O | inactive
CC(C)(C)NCC(O)COc1cccc2[nH]c(=O)[nH]c12 (stereo not given) | inactive
O=C1C2C=CC=CC2=NC(=S)N1CCN1CCC(=C(c2ccc(F)cc2)c2ccc(F)cc2)CC1 (stereo not given) | inactive
C#CCn1c(=O)c2c(ncn2C)n(C)c1=O | inactive
CO/N=C(\C(=O)N[C@@H]1C(=O)N2C(C(=O)O)=C(CSc3nc(=O)c(O)nn3C)CSC12)c1csc(N)n1 (stereo not given in full) | inactive
COc1cccc(OC)c1OCCNCC1CSc2ccccc2O1 (stereo not given) | inactive
Cn1cc(C(F)(F)F)nc1-c1ccc(OCC(O)CNCCOc2ccc(O)c(C(N)=O)c2)cc1 (stereo not given) | inactive
O=C(O)/C=C/c1cnc[nH]1 | inactive
COc1cc(C(O)CO)ccc1O (stereo not given) | inactive
